Source: PubChem BioAssay
Compounds with a hit are over-represented: about 2.4% of the library has one in this group of screens.
D2 ag-1 – Beta-Arrestin HTS for Positive Allosteric Modulators of the Human D2 Dopamine Receptor: Agonists; D(2) dopamine receptor (Homo sapiens), P14416; DiscoveRx PathHunter D2 beta-arrestin, luminescence, 90 min; 100% = 57 uM dopamine signal; 0.084% of 360,000 active; activation, % (no concentration beside the values); in the data active = activation above about 40%
Target sequence (P14416 whole entry, looked up): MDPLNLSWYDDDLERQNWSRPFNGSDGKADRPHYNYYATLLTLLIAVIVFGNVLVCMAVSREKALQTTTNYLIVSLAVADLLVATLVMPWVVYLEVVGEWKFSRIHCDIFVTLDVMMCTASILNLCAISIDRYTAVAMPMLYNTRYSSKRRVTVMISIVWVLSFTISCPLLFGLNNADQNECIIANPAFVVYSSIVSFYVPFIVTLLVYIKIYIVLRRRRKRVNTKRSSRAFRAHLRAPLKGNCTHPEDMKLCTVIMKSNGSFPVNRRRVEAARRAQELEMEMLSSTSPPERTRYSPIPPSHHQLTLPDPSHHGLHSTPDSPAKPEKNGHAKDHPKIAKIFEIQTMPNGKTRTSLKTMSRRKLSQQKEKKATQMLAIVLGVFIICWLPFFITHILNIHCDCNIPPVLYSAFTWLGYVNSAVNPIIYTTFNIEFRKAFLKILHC
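DiscoveRx PathHunter D2 beta-arrestin cells (2,100/well) attached overnight, then compound-stimulated 90 min at 37 C in HBSS/10 mM HEPES/0.1% Tween-20 buffer; beta-galactosidase complementation read by luminescence after 1 h at ambient temperature. Dopamine 57 uM final (EC100) as control.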
D2 PAM-1 – Beta-Arrestin HTS for Positive Allosteric Modulators of the Human D2 Dopamine Receptor: Potentiators; D(2) dopamine receptor (Homo sapiens), P14416; DiscoveRx D2 beta-arrestin cells, luminescence, 90 min; 100% = 57 uM dopamine signal; 0.23% of 360,000 active; potentiation, % (no concentration beside the values); AID 624464, 2012; in the data active = potentiation above about 50%
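D2 cells co-treated with compound plus 50 nM dopamine (EC20) for 90 min at 37 deg C to detect potentiation. Beta-arrestin recruitment was read as enzyme-fragment luminescence after 1 h at ambient temperature. Full response was set by 57 uM dopamine.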
D2 PAM-2 – HTS Assay for Positive Allosteric Modulators of the Human D2 Dopamine Receptor: Primary Screen for Potentiators. D(2) dopamine receptor (Homo sapiens), P14416. HEK293 T-REx D2, calcium flux, EC20 dopamine potentiation. potentiation, % at 10 µM. 0.34% of 340,000 active. AID 485347, 2010;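 active = potentiation over 3 SD above the plate norm, cut at about 30% in these data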; also: 0% is about no effect
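Calcium flux readout, no-wash dye, 1 read/s. Inducible HEK293 Trex D2 line, overnight 30 C. Compound alone 180 s (agonist flags), then EC20 dopamine, another 180 s to score potentiation.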
D2 antag – HTS Assay for Allosteric Antagonists of the Human D2 Dopamine Receptor: Primary Screen for Antagonists; HEK293 TREx D2 cells, calcium flux, dopamine EC80; inhibition, % at 10 µM; 2% of 340,000 active; in the data active = inhibition above about 30%; inactive = below that, where a call was filed; also: 0% is about no effect
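Overnight-induced (tetracycline, 30 C) HEK293 T-REx cells carrying force-coupled D2 receive a no-wash calcium dye, then compound, then EC80 dopamine at 180 s; signals are read kinetically throughout.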
D2 ag-2 – HTS Assay for Allosteric Agonists of the Human D2 Dopamine Receptor: Primary Screen for Agonists; D(2) dopamine receptor (Homo sapiens), P14416; activation, % at 2 µM; 0.53% of 340,000 active; HEK293 T-REx D2 cells, calcium flux agonist mode;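 active = activation over 3 SD above normal in the single-dose calcium agonist read, cut at about 30% in these data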; also: 0% is about no effect
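Agonism is scored from calcium flux in a force-coupled, inducible HEK293 cell line expressing D2, read kinetically for 180 s after compound addition against dopamine controls.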
Numbers without * were called inactive; ? = inconclusive; · = not tested or not shown.

SMILES | D2 ag-1 | D2 PAM-1 | D2 PAM-2 | D2 antag | D2 ag-2
COc1ccccc1/C=C/CN1CCC(Oc2ccc(C(=O)N3CCCC3)cc2)CC1 | -1 | -33 | -20 | 47* | 0
O=C(CSCc1cccc(Br)c1)N/N=C/c1ccc2c(c1)OCO2 | -4 | -7 | 0 | 33* | 0
CCc1nn(CC(=O)NCCCN2CCc3ccccc3C2)c(=O)c2cc3sccc3n12 | -6 | -8 | -29 | 79* | -1
CC1(C)Cc2c(sc3nc[nH]c(=O)c23)CO1 | 0 | 3 | 6 | 19 | -1
COC(=O)CNC(=O)c1cccs1 | -2 | 5 | -8 | 66* | 0
Cc1ccc(CNc2ccc3c(c2)ncn3C(C)C)cc1 | -2 | -11 | -1 | -3 | 37*
COc1ccc(NC(=O)c2cc(S(=O)(=O)N3CCCCCC3)cn2C)c(OC)c1 | · | · | 5 | · | -1
O=C(/C=C/Nc1ccc(F)cc1)c1ccc(Oc2ncccn2)cc1 | -3 | -8 | 2 | 34* | 0
CC1CC(C)CN(CCOCCSc2ccc(Cl)cc2)C1 (configuration not stated) | 1 | -5 | -25 | 65* | -1
C[C@H]1CN([C@@H](C)CO)C(=O)CCCn2cc(nn2)CO[C@@H]1CN(C)C(=O)Nc1ccc(N2CCN(C)CC2)cc1 | 1 | · | · | · | ·
Cc1ccc(COc2coc(CN3CCN(C(=O)c4ccco4)CC3)cc2=O)cc1 | 3 | -12 | 9 | -5 | 24
CC1Cc2ccccc2N1C(=O)CN(C)CC(=O)Nc1ccc(F)cc1 (configuration not stated) | -5 | -25 | -3 | 43* | 0
N#Cc1cc(C(=O)c2ccccc2O)cn(-c2nccs2)c1=O | -3 | -26 | 3 | 24 | 138*
Cc1ccc(/C=N/Nc2nncc(-c3ccccc3)n2)o1 | -4 | -3 | -10 | 51* | 0
COc1cc(NC(=O)Nc2nc(C(N)C3CCCCC3)cs2)cc(OC)c1OC (configuration not stated) | 109* | ? | · | · | ·
COc1ccc(Cl)cc1NC(=O)NCC1CCN(Cc2cc(C)ccc2C)CC1 | -3 | -6 | -28 | 55* | 1
CC(C)c1ccc(N=c2c([N+](=O)[O-])nn(-c3ccc4c(c3)OCCO4)n2O)cc1 | 6 | 71* | -3 | -14 | 0
CCN(CC(=O)Nc1ccc(NC(C)=O)cc1)C(=O)C1CC1 | -3 | -14 | · | · | ·
Cc1ccc(NC(=O)CN(C)C(=O)c2ccc(COc3ccccc3)cc2)cc1 | -5 | 0 | -1 | -2 | -1
Oc1ccc(/C=N/Nc2ccc(Cl)nn2)c(O)c1O | 50* | 15 | -6 | 6 | 1
CCC(C)(C)NC(=O)CN(C(=O)CCC(=O)Nc1nccs1)c1ccccc1C | -2 | -11 | -3 | 39* | 0
Cc1ccccc1C(=O)NN1CCOCC1 | 1 | 6 | -2 | -7 | 1
CCOC(=O)c1cnn(CCOC(=O)c2ccc(F)cc2)c1NC(=O)c1ccc(F)cc1 | 1 | 3 | -1 | -5 | 0
Cc1oc(-c2cccs2)nc1CN1CCN(C(C)C)C(CCO)C1 (configuration not stated) | -1 | -9 | -4 | 2 | 1
CC(=O)NC1CCCC(NC(C)=O)C1 (configuration not stated) | 1 | -4 | · | · | ·
SMILES | D2 ag-1 | D2 PAM-1 | D2 PAM-2 | D2 antag | D2 ag-2
O=C(COC(=O)c1ccccc1SCC(=O)N1CCCC1)Nc1ccccc1C(F)(F)F | -4 | -22 | 1 | 31* | -1
O=C(O)c1n[nH]c2c1CCCC2 | -3 | -2 | 14 | 57* | 0
O=C(CN1CCC(O)(c2ccccc2F)CC1)NCCc1c[nH]c2ccccc12 | 0 | -23 | -26 | 86* | 0
Cc1cc(C)c(NC(=O)Cc2csc(C)n2)c(Cl)c1 | · | · | -3 | · | 0
Cc1cccc(NC(=O)Cn2c(=O)n(Cc3ccc4c(c3)OCO4)c(=O)c3oc4ccccc4c32)c1C | · | · | 1 | · | 1
O=C(NCc1ccccc1F)C(=O)NCC(c1ccc2c(c1)OCO2)N1CCOCC1 (configuration not stated) | · | · | -3 | · | 1
CCc1nc(SCC(=O)Nc2ccccc2OC)c2c(C)c(C)sc2n1 | -6 | 9 | -9 | -7 | 1
COc1cccc(/C=N/NC(=O)CCc2c(C)n[nH]c2C)c1 | 1 | -9 | 9 | -14 | 0
Cc1cc(C)cc(C(=O)Nc2ccc3[nH]c(=O)[nH]c3c2)c1 | 4 | 0 | -2 | 30* | 0
COc1ccc(NC(=O)c2cc3cc(C)ccc3n2C)c(OC)c1 | 1 | -6 | 0 | 34* | 0
Cc1ccc(C)n1-c1nnc(N2CCCC(C(=O)NCc3cccc(Cl)c3)C2)s1 (configuration not stated) | · | · | 18 | · | 0
CC(=O)NC(CC(=O)NC(C)c1ccc(Cl)cc1Cl)c1ccccc1 (configuration not stated) | -1 | -16 | -5 | 34* | -5
CCCOc1ccc(CNC(=O)c2cc3oc4ccccc4c3n2C)cc1 | · | · | 2 | · | 0
O=C(c1cnn2cccnc12)N1CCN(Cc2ccc3c(c2)OCO3)CC1 | -2 | -5 | -4 | -5 | 18
